In general, inhibition refers to the change of the read-out against control, counted positive when it falls.

The structures appear in SMILES notation. Among all 150,000 compounds or so, about 100 (0.067%) were called active. This is one part of a sample in which actives are shown more often than they occur. Unmarked numbers belong to inactive results.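 Rule for the calls: active = inhibition above the mean plus 3 SD of compounds within the control limits, set per campaign (cut at about 38% in these data); inactive = the rest.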

This experiment is described as follows: reduced ATP in mature Plasmodium gametocytes – ATP luminescence, HTS, primary screen (AID 743093).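 Note: 0% = DMSO wells and 100% = medium only without gametocytes.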 The following applies: P. falciparum stage V gametocytes, 24 h, at 10.9 µM, stronger effect = higher value.
Take `COc1ccccc1-n1cn[nH]c1=S`: the inhibition is 2.72%.

For the compound `CC(C)CC(CCc1ccccc1)OS(N)(=O)=O` (stereo unspecified), the inhibition was -58.7%.

With `Cc1noc(C)c1NC(=O)Nc1cccc2c1O[C@H](CN(C)S(=O)(=O)c1c(C)noc1C)[C@@H](C)CN([C@H](C)CO)C2=O`, the inhibition is -15.7%.

`Cc1cc(C)n(-c2ccc3nncn3n2)n1`: the inhibition was 38.2% (active).

In the case of `Clc1ccc(C[n+]2cc(-c3ccccc3)n3c2CCC3)cc1`, the inhibition is 1.51%.

As for `CCn1c(SCC(=O)N/N=C/c2ccncc2)nc2ccccc21`, the inhibition was -15.2%.

With `CC(C)=CCN1CCN(CCCc2ccccc2)CC1CCO` (stereo unspecified), the inhibition is 26.8%.

On to `COc1ccc(Cc2cc(-c3ccc(F)cc3)n[nH]c2=O)cc1`, for which the inhibition was -14.6%.

In the case of `O=C(O)c1ccccc1C(=O)Nc1nc(-c2ccccc2)cs1`, the inhibition is 3.62%.

In the case of `Cc1cc(N/N=C\c2ccc(Br)cc2)nc(-n2nc(C)cc2C)n1`, the inhibition is -0.66%.

As to `COc1ccccc1OCCCCCCN1CCN(C)CC1`, the inhibition was 14.7%.

For the compound `CCOC(=O)C1=C(c2ccc(OC)cc2)C(=O)c2ccccc2C1=O`, the inhibition is -27.7%.

In the case of `COc1ccc(CN(Cc2ccc(OC)cc2)C(=O)c2cccs2)cc1`, the inhibition was 2.88%.

Take `COC(=O)[C@]1(C)N[C@H](c2ccc(-c3ccc(Cl)c(Cl)c3)cc2)[C@@H]2C(=O)N(C)C(=O)[C@@H]21`: the inhibition was 15.7%.

With `CCC(CO)Oc1cc(NC(=O)c2cccc(F)c2)c2ncn(C(C)C)c2c1` (stereo unspecified), the inhibition is -8.65%.

Consider `CCC(C(=O)NCCC(C)C)N(Cc1ccccc1Cl)C(=O)c1snc(C(N)=O)c1N` (stereo unspecified), for which the inhibition is -26.1%.

As for `COc1ccc(-c2sc3ccc(OC)cc3c2C#Cc2ccccn2)cc1`, the inhibition is 11.6%.

For the compound `CN(Cc1ccccc1)C(=O)c1ccc(COc2ccccc2)cc1`, the inhibition was -8.25%.

Turning to `COc1ccc(OCC(O)CN(C)C(=O)C(C)Oc2ccccc2)cc1` (stereo unspecified), the inhibition is -38.3%.

As for `COc1ccc(C(C)NC(=O)C2CCCC2)cc1` (stereo unspecified), the inhibition was 7.38%.

As for `C=CC[C@@H](CC(=O)N[C@@H](CO)Cc1ccccc1)C(=O)NCCOC(=O)[C@@H](CC=C)CC(=O)OC(C)(C)C`, the inhibition is -18.1%.

Consider `O=C(CCc1ccccc1)Nc1ncc([N+](=O)[O-])s1`, for which the inhibition was -11.7%.

In the case of `Cc1cc(C)n(-c2ccc(Cl)c(C(=O)O)n2)n1`, the inhibition is 8.49%.

As to `CC(=O)NS(=O)(=O)c1ccc(N/C(N)=N/c2nc(C)cc(C)n2)cc1`, the inhibition was 11.7%.

As for `CCSCc1nc(N)nc(NCCc2ccccc2)n1`, the inhibition was -2.31%.

For `O=C1NC[C@@H](c2ccccc2)OC(=O)[C@H](Cc2ccc(F)cc2)CC/C=C/C[C@H]1CC(=O)N(CCO)Cc1ccccc1`, the inhibition was 4.53%.

Regarding `Cc1ccccc1Nc1c(-c2ccccc2)nc2ncccn12`, the inhibition is -29.5%.

For the compound `CC1CCC(CN2CCN=C2N(C)C)CC1` (stereo unspecified), the inhibition was -5.33%.

Regarding `COc1ccc(NC(=O)c2cc(-c3ccc(C)cc3)on2)cc1`, the inhibition was -2.96%.

Regarding `Cc1ccc(S(=O)(=O)N2CCN(C)CC2)cc1`, the inhibition was -1.33%.

`COc1ccc(N2CCN(C(=O)c3cccs3)CC2)cc1`: the inhibition was -16.6%.

For the compound `Cn1cc(CN2CCC(C(O)CCc3ccccc3)CC2)c(-c2ccccc2F)n1` (stereo unspecified), the inhibition is 9.2%.

Take `O=C1C(=O)N(CCCO)C(c2ccccc2)/C1=C(\O)c1ccc(Br)cc1` (stereo unspecified): the inhibition was 2.05%.

For `CCCn1c(=O)c(C(=O)Nc2cc(C)ccn2)c(O)c2ccccc21`, the inhibition is -14.8%.

Consider `C/C(Cc1ccccc1)=N\NC(=O)CNC(=O)c1ccc2c(c1)OCCO2`, for which the inhibition is -4.02%.

Consider `CC(=O)Cn1cnc2c(cnn2-c2ccccc2)c1=O`, for which the inhibition was 2.17%.

Turning to `CCN(CC)CCCNC(=S)N(CCO)Cc1cc2cc3c(cc2[nH]c1=O)OCO3`, the inhibition was 4.58%.

Regarding `CCOC(=O)c1sc(/N=C/C2=C(O)CC(C)(C)CC2=O)c(C(=O)OCC)c1C`, the inhibition is 22.4%.

With `O=C(COc1ccccc1)N1CCN=C1SCc1cccc(F)c1`, the inhibition is 8.04%.

In the case of `O=Cc1c(NCCCN2CCCC2=O)c2ccccc2[nH]c1=O`, the inhibition was -5.27%.

Turning to `Cc1ccc(C(=O)NNC2=Nc3cc([N+](=O)[O-])ccc3OC2)cc1`, the inhibition was 5.16%.

Regarding `CCOc1cc(C)ccc1OCc1nnc(SCC(=O)Nc2cccc(C(=O)O)c2)n1-c1ccccc1`, the inhibition is 15.6%.

Regarding `O=C(CN1CCN(c2ccc(F)cc2)CC1)Nc1ccccc1`, the inhibition was -14.6%.

Take `O=C(CN1CCCCCC1)Nc1ccc(Br)cc1[N+](=O)[O-]`: the inhibition was -7.18%.

Take `Cc1c(NC(=O)CSCc2ccccc2)cccc1C(=O)O`: the inhibition was 19%.

Turning to `CCOC(=O)[C@H]1[C@H]2COc3cc(OC)ccc3[C@@H]2N2C(=O)CN(Cc3ccc(Cl)cc3)C(=O)[C@@]12C`, the inhibition is -23.5%.

`COc1ccc(OC)c(C(=O)NC(CC(N)=O)c2ccc(N3CCC(N4CCCCC4)CC3)c([N+](=O)[O-])c2)c1` (stereo unspecified): the inhibition is 0.29%.

Take `COc1ccc(C)cc1NC(=O)CNCc1cccs1`: the inhibition was 7.68%.

Take `COc1cc(OC)c(C(=S)N2CCCC2)cc1OC`: the inhibition was -6.55%.

Consider `O=C(c1ccco1)N1CCN(C(=O)C2c3ccccc3Oc3ccccc32)CC1`, for which the inhibition was 42.8% (active).

Consider `Cc1nc([N+](=O)[O-])cn1CC(=O)Nc1ccc(Cl)cc1`, for which the inhibition is 2.38%.

`CCCc1ccc(OCCNC(=O)c2ccccc2Br)cc1`: the inhibition is 17.8%.

For `CCOCCn1[nH]c2ccccc2c1=O`, the inhibition is -10.4%.

In the case of `O=C(Nc1cccc(S(=O)(=O)NC2=NCCC2)c1)C1CCCCC1`, the inhibition was -1.09%.

Turning to `COC(=O)c1ccc(COc2cc([N+](=O)[O-])cc3cccnc23)cc1`, the inhibition is 2.3%.

As for `COc1ccc(CNC(=O)C2CCCC2)cc1`, the inhibition was -3.19%.

With `CN1CCN(c2ccc(S(=O)(=O)N3CCOCC3)cc2NC(=O)CCc2ccccc2)CC1`, the inhibition was -2.86%.

`COc1ccccc1-n1c(SCC(=O)O)nc2sc3c(c2c1=O)CCC3`: the inhibition was -0.96%.

`COc1ccccc1C1=CC(=O)C[C@H](c2ccc(F)cc2)C1`: the inhibition was -32.5%.

For `O=C(Cc1c(F)cccc1Cl)Nc1ccc(-n2cnnn2)cc1`, the inhibition was 4.22%.

Consider `Cc1cc(F)ccc1N1CCC(N2CCN(C)C(CCO)C2)CC1` (stereo unspecified), for which the inhibition was -11.3%.

In the case of `O=C(CNc1ccc(F)cc1F)NC(=O)NCc1ccco1`, the inhibition is -14.3%.

On to `CC(=O)C(C)n1cnc2scc(-c3ccc(C)cc3)c2c1=O` (stereo unspecified), for which the inhibition is 13.9%.

Take `CCOC(=O)c1c(N)sc2c1CCCC2=O`: the inhibition was -6.75%.

Take `COc1cccc(CNc2ncc(-c3ccccc3)n2C)c1`: the inhibition is -4.96%.

In the case of `O=C1N[C@@H](Cc2ccccc2)C(=O)N2[C@H]1C[C@]1(Br)c3ccccc3N(S(=O)(=O)c3ccccc3)[C@H]21`, the inhibition was 12.6%.

On to `Nc1nnnn1/N=C/c1cc([N+](=O)[O-])ccc1O`, for which the inhibition is -1.33%.

For the compound `CCOc1cc(/C=N/Nc2cc(C)nc3ccc(C)cc23)ccc1O`, the inhibition is 10.4%.

For the compound `O=C(N[C@@H](Cc1ccccc1)C(=O)OCc1ccccc1)c1nc[nH]c1C(=O)N[C@@H](Cc1ccccc1)C(=O)OCc1ccccc1`, the inhibition is 0.44%.

For the compound `CC(=O)N1CCC(N(C(=O)Nc2ccc(Cl)cc2)C(C)C)CC1`, the inhibition was -9.52%.

For `COC(=O)CN1C(=O)[C@H]2[C@@H](C3CC3)N3C(=O)CN(Cc4ccc(-c5ccccc5)cc4)C(=O)[C@@]3(Cc3ccccc3)[C@H]2C1=O`, the inhibition is -19.5%.

As to `CC(C)NC(=O)/C(C#N)=C\c1ccc(N(C)C)c(Br)c1`, the inhibition is 7.74%.

Take `CSc1ccc(S(=O)(=O)N2CCC(C(=O)NCCc3ccccc3)CC2)cc1`: the inhibition is -3.09%.

On to `CCN1C(=S)N[C@@H](CCc2ccccc2)[C@H](C(=O)OC)[C@H]1C`, for which the inhibition is 12.5%.

For the compound `N=c1n(CCc2ccccc2)c2ccccc2n1Cc1ccccc1F`, the inhibition was 59.9% (active).

In the case of `O=C(Cc1ccc(Br)cc1)NCCc1ccccc1`, the inhibition was 15.4%.

For the compound `CCOC(=O)c1c(C)[nH]c2c1-c1ccccc1C(=O)C2=O`, the inhibition is 50.2% (active).

In the case of `CC(=O)NS(=O)(=O)c1ccc2c(c1)Cc1cc(S(=O)(=O)NC(C)=O)ccc1-2`, the inhibition is -9.24%.

Turning to `C/C(=N/NC(=O)CN1CCN(S(=O)(=O)c2ccc(Br)cc2)CC1)c1ccncc1`, the inhibition was -12.4%.

Regarding `CCOc1cc2ccccc2cc1C(=O)Nc1ccccn1`, the inhibition was 3.24%.

For the compound `Cc1cc(-c2n[nH]c(=S)n2/N=C/c2ccco2)n[nH]1`, the inhibition is 9.38%.

Regarding `COc1ccccc1-c1oc2ccccc2c1C#CCCCCO`, the inhibition was 7.1%.

For the compound `Nc1cc(N)nc(SCc2cccc(F)c2)n1`, the inhibition is -27.3%.

Turning to `COc1cc(OC)cc(-c2sc3ccc(OC)cc3c2-c2ccc3cc[nH]c3c2)c1`, the inhibition was 5.06%.

For the compound `CCOC(=O)c1c(C)[nH]c(=S)c(C#N)c1-c1ccccc1`, the inhibition is -28.7%.

`CN(Cc1ccccc1)Cc1ccccc1F`: the inhibition is 19.5%.

On to `COc1cccc2oc(CCc3ccccc3)cc(=O)c12`, for which the inhibition is -20%.

Take `O=C(c1ccco1)N1CCN(c2cccc(Cl)c2)CC1`: the inhibition is 4.74%.

`FC(F)(F)c1ccc2c3n(nc2c1)CCN=C3c1ccc(Cl)cc1`: the inhibition is 6.57%.

For the compound `Cc1ccc(S(=O)(=O)N2CCN(c3ccccc3)CC2)cc1C`, the inhibition is 0.96%.

`CCN1N=C(c2ccccc2)CCC1=O`: the inhibition was -22.1%.

Consider `COc1ccc(NC(=O)CS(=O)(=O)c2ccccc2)cc1`, for which the inhibition is 34.6%.

In the case of `CC(=O)c1ccc(NC(=O)C(C)N(C)CC(=O)Nc2ccccc2Cl)cc1` (stereo unspecified), the inhibition is -5.51%.

Regarding `CCOc1ccc(-n2c(SCC(N)=O)nnc2-c2ccco2)cc1`, the inhibition was -6.2%.

In the case of `O=C(Cc1c(F)cccc1Cl)Nc1ncc([N+](=O)[O-])s1`, the inhibition was 39.5% (active).

For the compound `CCCNC(=S)N1CCC(NC(=O)c2ccc(OC)cc2)CC1`, the inhibition is -3.26%.
